# Assay results taken from PubChem BioAssay (EPA / NIEHS).
# The source made the active and inactive calls. Rule for the calls: active = hit-call score of the fitted dose curve at least 0.9, where 1 is the maximum; inactive = score below 0.9.
# Assays:
# Details in all cases: mRNA level, 48 h; actives raise or lower the signal
# [1] = read-out: MYC, MYC (gene 4609); experiment: LTEA_HepaRG_MYC: Life Technologies and Expression Analysis (LTEA) Assay for MYC using HepaRG (AID 2283518)
# In short: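 MYC transcript changes, up or down relative to 0.5% DMSO, from TaqMan qRT-PCR normalized to three housekeeping genes. Human HepaRG cultures received chemicals for 48 h at eight half-log concentrations up to 100 uM, in duplicate.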
# [2] = read-out: matrix metalloproteinase-3 (MMP3), MMP3 (gene 4314); experiment: LTEA_HepaRG_MMP3: Life Technologies and Expression Analysis (LTEA) Assay for matrix metalloproteinase-3 (MMP3) using HepaRG (AID 2283519)
# In short: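 qRT-PCR read-out of MMP3 mRNA (normalised to three housekeeping genes) in HepaRG liver cells after 48 h chemical exposure; 8-point half-log series, top 100 uM, 0.5% DMSO vehicle. Bidirectional curve fitting against DMSO baseline.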
# [3] = read-out: Paternally Expressed 10 (PEG10), PEG10 (gene 23089); experiment: LTEA_HepaRG_PEG10: Life Technologies and Expression Analysis (LTEA) Assay for Paternally Expressed 10 (PEG10) using HepaRG (AID 2283520);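 for AC50: PEG10 transcript by qRT-PCR normalised to ACTB GAPDH and POLR2A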
# In short: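 After 48 h exposure of differentiated HepaRG cells (0.5% DMSO vehicle, eight concentrations up to 100 uM, duplicates), PEG10 mRNA was measured by TaqMan qRT-PCR. Values were normalised to endogenous control genes and analysed bidirectionally against vehicle.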
# [4] = read-out: Nuclear factor NF-kappa-B p105 subunit (Homo sapiens) (UniProt P19838); experiment: LTEA_HepaRG_NFKB1: Life Technologies and Expression Analysis (LTEA) Assay for Nuclear Factor Kappa B Subunit 1 (NFKB1) using HepaRG (AID 2283521);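 note: TaqMan qRT-PCR transcript normalised to ACTB GAPDH and POLR2A housekeeping genes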
# In short: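 Differentiated human HepaRG cells were exposed for 48 h in serum-free induction medium to eight concentrations (top 100 uM, half-log steps, 0.5% DMSO), in duplicate. NFKB1 mRNA was measured by TaqMan qRT-PCR, normalized to ACTB/GAPDH/POLR2A, and fitted bidirectionally against DMSO.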
# [5] = read-out: Protein phosphatase 2A (PPP2R4), PTPA (gene 5524); experiment: LTEA_HepaRG_PPP2R4: Life Technologies and Expression Analysis (LTEA) Assay for Protein phosphatase 2A (PPP2R4) using HepaRG (AID 2283522)
# In short: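 Using HepaRG cultures maintained in 0.5% DMSO, chemicals are tested 48 h at up to 100 uM in duplicate. Induction or suppression of PPP2R4 mRNA, measured by qRT-PCR, is fitted bidirectionally against the vehicle baseline.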
# [6] = read-out: Phosphatase and tensin (PTEN), PTEN (gene 5728); experiment: LTEA_HepaRG_PTEN: Life Technologies and Expression Analysis (LTEA) Assay for Phosphatase and tensin (PTEN) using HepaRG (AID 2283523)
# In short: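 HepaRG, 48 h exposure, 8-pt half-log series from 100 uM top, 0.5% DMSO vehicle, duplicates. Readout: Fluidigm qRT-PCR of PTEN transcript; housekeeping normalization (ACTB, GAPDH, POLR2A). Gain or loss fitted relative to DMSO baseline.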
# [7] = read-out: solute carrier (SLC22A1), SLC22A1 (gene 6580); experiment: LTEA_HepaRG_SLC22A1: Life Technologies and Expression Analysis (LTEA) Assay for solute carrier (SLC22A1) using HepaRG (AID 2283524)
# In short: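 qRT-PCR readout (TaqMan, Fluidigm arrays) of SLC22A1 transcript, normalized to three housekeeping genes; bidirectional curve fit relative to 0.5% DMSO vehicle. Differentiated human HepaRG cells, 48 h chemical exposure, top concentration 100 uM, half-log steps, eight points.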
# [8] = read-out: Pyruvate Dehydrogenase Kinase 4 (PDK4), PDK4 (gene 5166); experiment: LTEA_HepaRG_PDK4: Life Technologies and Expression Analysis (LTEA) Assay for Pyruvate Dehydrogenase Kinase 4 (PDK4) using HepaRG (AID 2283525)
# In short: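 HepaRG (human liver line), 48 h chemical exposure, 8-pt half-log CRC top 100 uM, 0.5% DMSO vehicle, duplicates. Readout: TaqMan qRT-PCR of PDK4 mRNA, housekeeping-normalized; gain/loss fit relative to DMSO baseline.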
# [9] = read-out: NAD(P)H dehydrogenase [quinone] 1 (NQO1), NQO1 (gene 1728); experiment: LTEA_HepaRG_NQO1: Life Technologies and Expression Analysis (LTEA) Assay for NAD(P)H dehydrogenase [quinone] 1 (NQO1) using HepaRG (AID 2283526)
# In short: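 In this assay, gene expression is read by qRT-PCR after 48 h exposure of HepaRG cells to eight concentrations (max 100 uM, half-log) in 0.5% DMSO. Each chemical runs in duplicate, and activity is scored relative to vehicle.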
# [10] = read-out: Nuclear factor erythroid 2-related factor 2 (Homo sapiens) (UniProt Q16236); experiment: LTEA_HepaRG_NFE2L2: Life Technologies and Expression Analysis (LTEA) Assay for Nuclear factor erythroid 2-related factor 2 (NFE2L2) Transcription Factor using HepaRG (AID 2283527);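 for outcome: TaqMan qRT-PCR transcript level normalised to ACTB GAPDH and POLR2A housekeeping genes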
# In short: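 HepaRG, 48 h dosing, 8-pt half-log series from 100 uM in 0.5% DMSO, duplicates. Read-out: NFE2L2 mRNA by qRT-PCR (ACTB/GAPDH/POLR2A normalization). Bidirectional curve fit vs DMSO baseline.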
# [11] = read-out: succinate dehydrogenase complex iron sulfur subunit B (SDHB), SDHB (gene 6390); experiment: LTEA_HepaRG_SDHB: Life Technologies and Expression Analysis (LTEA) Assay for succinate dehydrogenase complex iron sulfur subunit B (SDHB) using HepaRG (AID 2283528)
# In short: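 HepaRG, 48 h exposure, 8-pt half-log series from 100 uM in 0.5% DMSO, duplicates. Readout: SDHB mRNA by Fluidigm qRT-PCR vs housekeeping genes; bidirectional fit relative to DMSO.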
# [12] = read-out: solute carrier (SLCO1B1), SLCO1B1 (gene 10599); experiment: LTEA_HepaRG_SLCO1B1: Life Technologies and Expression Analysis (LTEA) Assay for solute carrier (SLCO1B1) using HepaRG (AID 2283530)
# In short: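 SLCO1B1 transcript levels were quantified by TaqMan qRT-PCR using three housekeeping genes for normalization. This followed 48 h chemical exposure (100 uM top, half-log, 8 points, 0.5% DMSO) of HepaRG liver cells, with gain or loss fitted relative to DMSO.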
# [13] = read-out: sulfotransferase 2A1 (SULT2A1), SULT2A1 (gene 6822); experiment: LTEA_HepaRG_SULT2A1: Life Technologies and Expression Analysis (LTEA) Assay for sulfotransferase 2A1 (SULT2A1) using HepaRG (AID 2283531)
# In short: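 Expression change of SULT2A1, by qRT-PCR with three housekeeping-gene normalization, was scored bidirectionally versus DMSO. Cells: differentiated HepaRG, dosed in duplicate for 48 h across 8 points, highest 100 µM, half-log dilution, 0.5% DMSO.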
# [14] = read-out: Transforming Growth Factor (TGFA), TGFA (gene 7039); experiment: LTEA_HepaRG_TGFA: Life Technologies and Expression Analysis (LTEA) Assay for Transforming Growth Factor (TGFA) using HepaRG (AID 2283532)
# In short: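 qRT-PCR read-out of TGFA transcript, normalized to three housekeeping genes, fitted bidirectionally against 0.5% DMSO baseline. Human HepaRG cultures received chemicals for 48 h at eight half-log concentrations, top 100 uM.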
# [15] = read-out: TIMP1, TIMP1 (gene 7076); experiment: LTEA_HepaRG_TIMP1: Life Technologies and Expression Analysis (LTEA) Assay for TIMP1 using HepaRG (AID 2283534)
# In short: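 Bidirectional change in TIMP1 transcript versus 0.5% DMSO, measured by TaqMan qRT-PCR with three housekeeping genes for normalization. HepaRG human liver cells dosed 48 h in duplicate, top concentration 100 uM with half-log dilutions.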
# [16] = read-out: Tumor necrosis factor receptor 1 (TNFRSF1A), TNFRSF1A (gene 7132); experiment: LTEA_HepaRG_TNFRSF1A: Life Technologies and Expression Analysis (LTEA) Assay for Tumor necrosis factor receptor 1 (TNFRSF1A) using HepaRG (AID 2283535)
# In short: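 mRNA measured by qRT-PCR (TaqMan, Fluidigm arrays) against ACTB/GAPDH/POLR2A housekeepers after 48 h chemical exposure of HepaRG cells. Top concentration 100 uM, half-log 8-point series, duplicates; vehicle 0.5% DMSO, both fit directions.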
# [17] = read-out: Thyroid Hormone Responsive (THRSP), THRSP (gene 7069); experiment: LTEA_HepaRG_THRSP: Life Technologies and Expression Analysis (LTEA) Assay for Thyroid Hormone Responsive (THRSP) using HepaRG (AID 2283536)
# In short: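 qRT-PCR read-out (Fluidigm TaqMan), housekeeping-normalized (ACTB/GAPDH/POLR2A). HepaRG, 48 h chemical exposure, 8-pt half-log series from 100 uM in 0.5% DMSO, duplicates. Bidirectional curve fit vs 0.5% DMSO baseline.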
# [18] = read-out: Cellular tumor antigen p53 (Homo sapiens) (UniProt P04637); experiment: LTEA_HepaRG_TP53: Life Technologies and Expression Analysis (LTEA) Assay for Tumor Protein P53 (TP53) using HepaRG (AID 2283537)
# In short: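 HepaRG, 48 h exposure, top 100 uM, half-log 8-point, 0.5% DMSO vehicle, duplicates. Read: TP53 mRNA by TaqMan qRT-PCR, normalised to ACTB/GAPDH/POLR2A; bidirectional fit vs DMSO.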
# Sequence of Nuclear factor NF-kappa-B p105 subunit (Homo sapiens) (P19838 whole entry, looked up): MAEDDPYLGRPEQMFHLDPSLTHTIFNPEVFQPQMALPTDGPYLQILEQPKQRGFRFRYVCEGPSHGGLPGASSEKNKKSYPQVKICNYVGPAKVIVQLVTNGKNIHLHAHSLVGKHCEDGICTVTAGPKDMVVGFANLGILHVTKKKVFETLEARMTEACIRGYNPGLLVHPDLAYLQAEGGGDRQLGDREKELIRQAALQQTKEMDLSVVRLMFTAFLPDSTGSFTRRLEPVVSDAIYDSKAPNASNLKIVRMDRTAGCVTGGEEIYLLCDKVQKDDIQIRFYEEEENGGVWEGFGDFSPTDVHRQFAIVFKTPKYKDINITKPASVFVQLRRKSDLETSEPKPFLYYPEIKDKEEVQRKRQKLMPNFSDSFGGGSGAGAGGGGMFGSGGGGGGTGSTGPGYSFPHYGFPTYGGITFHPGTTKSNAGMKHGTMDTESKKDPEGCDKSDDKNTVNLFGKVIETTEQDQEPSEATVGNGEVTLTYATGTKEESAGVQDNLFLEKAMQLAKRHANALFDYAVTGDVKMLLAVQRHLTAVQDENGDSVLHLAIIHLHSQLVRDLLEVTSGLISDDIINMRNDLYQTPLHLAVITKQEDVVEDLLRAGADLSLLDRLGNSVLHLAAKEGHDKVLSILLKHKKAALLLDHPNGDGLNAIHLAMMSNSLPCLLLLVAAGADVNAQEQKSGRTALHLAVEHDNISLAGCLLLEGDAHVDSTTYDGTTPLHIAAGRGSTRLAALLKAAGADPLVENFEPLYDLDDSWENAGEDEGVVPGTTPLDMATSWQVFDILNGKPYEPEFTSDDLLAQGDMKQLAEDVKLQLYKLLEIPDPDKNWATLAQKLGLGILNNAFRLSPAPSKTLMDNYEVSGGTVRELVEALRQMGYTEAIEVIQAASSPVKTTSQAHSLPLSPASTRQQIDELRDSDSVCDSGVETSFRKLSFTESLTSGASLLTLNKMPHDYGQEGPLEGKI
# Sequence of Cellular tumor antigen p53 (Homo sapiens) (P04637 whole entry, looked up): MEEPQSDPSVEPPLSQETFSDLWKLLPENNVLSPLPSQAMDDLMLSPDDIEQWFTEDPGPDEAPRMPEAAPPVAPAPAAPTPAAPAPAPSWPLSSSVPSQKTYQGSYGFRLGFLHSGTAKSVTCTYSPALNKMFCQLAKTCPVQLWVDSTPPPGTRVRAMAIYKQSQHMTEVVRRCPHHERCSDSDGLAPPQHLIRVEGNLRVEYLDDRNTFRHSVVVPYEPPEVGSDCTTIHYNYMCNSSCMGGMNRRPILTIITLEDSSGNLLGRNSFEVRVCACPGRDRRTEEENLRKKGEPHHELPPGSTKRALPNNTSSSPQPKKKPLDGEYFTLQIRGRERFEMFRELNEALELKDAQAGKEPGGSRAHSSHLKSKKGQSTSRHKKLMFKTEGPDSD
# Sequence of Nuclear factor erythroid 2-related factor 2 (Homo sapiens) (Q16236 whole entry, looked up): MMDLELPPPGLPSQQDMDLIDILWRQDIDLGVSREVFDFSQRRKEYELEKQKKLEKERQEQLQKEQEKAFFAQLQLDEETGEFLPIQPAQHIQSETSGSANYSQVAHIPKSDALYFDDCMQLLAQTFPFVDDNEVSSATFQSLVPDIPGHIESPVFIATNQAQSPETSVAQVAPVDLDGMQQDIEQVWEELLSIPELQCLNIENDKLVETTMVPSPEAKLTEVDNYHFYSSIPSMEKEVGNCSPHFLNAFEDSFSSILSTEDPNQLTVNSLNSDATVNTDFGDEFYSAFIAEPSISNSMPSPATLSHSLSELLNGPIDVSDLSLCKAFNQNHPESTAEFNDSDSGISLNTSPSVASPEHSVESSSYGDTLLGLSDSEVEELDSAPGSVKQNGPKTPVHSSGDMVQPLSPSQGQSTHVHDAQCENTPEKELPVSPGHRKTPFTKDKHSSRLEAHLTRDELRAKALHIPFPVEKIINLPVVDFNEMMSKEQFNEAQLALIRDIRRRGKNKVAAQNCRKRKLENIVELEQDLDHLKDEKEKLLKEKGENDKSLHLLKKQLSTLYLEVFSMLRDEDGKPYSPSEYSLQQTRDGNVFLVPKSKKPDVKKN
compound,measurement,setting,value
Nc1cccc2c(N)cccc12,outcome,[1],inactive
same,outcome,[2],inactive
same,AC50,[3],9.92 µM (active)
same,outcome,[4],inactive
same,outcome,[5],inactive
same,outcome,[6],inactive
same,AC50,[7],50 µM (active)
same,outcome,[8],inactive
same,outcome,[9],inactive
same,outcome,[10],inactive
same,outcome,[11],inactive
same,AC50,[12],9.92 µM (active)
same,outcome,[13],inactive
same,outcome,[14],inactive
same,outcome,[15],inactive
same,outcome,[16],inactive
same,AC50,[17],10.9 µM (active)
same,outcome,[18],inactive
ClC1=C(Cl)C(Cl)(Cl)C(Cl)=C1Cl,outcome,[1],inactive
same,outcome,[2],inactive
same,outcome,[3],inactive
same,outcome,[4],inactive
same,outcome,[5],inactive
same,outcome,[6],inactive
same,outcome,[7],inactive
same,outcome,[8],inactive
same,outcome,[9],inactive
same,outcome,[10],inactive
same,outcome,[11],inactive
same,outcome,[12],inactive
same,outcome,[13],inactive
same,outcome,[14],inactive
same,outcome,[15],inactive
same,outcome,[16],inactive
same,outcome,[17],inactive
same,outcome,[18],inactive
CC1=C(/C=C/C(C)=C/C=C/C(C)=C/C(=O)O)C(C)(C)CCC1,AC50,[1],22.7 µM (active)
same,AC50,[2],18 µM (active)
same,AC50,[3],9 µM (active)
same,outcome,[4],inactive
same,outcome,[5],inactive
same,outcome,[6],inactive
same,AC50,[7],22.9 µM (active)
same,AC50,[8],33.8 µM (active)
same,AC50,[9],11 µM (active)
same,AC50,[10],20.4 µM (active)
same,AC50,[11],1.09 µM (active)
same,AC50,[12],11.5 µM (active)
same,AC50,[13],0.812 µM (active)
same,outcome,[14],inactive
same,outcome,[16],inactive
same,outcome,[17],inactive
same,outcome,[18],inactive
CCCCCCCCCCCCCCCS(=O)(=O)Oc1ccccc1,outcome,[1],inactive
same,outcome,[2],inactive
same,outcome,[3],inactive
same,outcome,[4],inactive
same,outcome,[5],inactive
same,outcome,[6],inactive
same,outcome,[7],inactive
same,outcome,[8],inactive
same,outcome,[9],inactive
same,outcome,[10],inactive
same,outcome,[11],inactive
same,outcome,[12],inactive
same,outcome,[13],inactive
same,outcome,[14],inactive
same,outcome,[16],inactive
same,outcome,[17],inactive
same,outcome,[18],inactive
